Measurements taken from PubChem BioAssay AID1159580 (chemical genetic matrix, 2015).
Among all 5,500 compounds or so, about 2,000 (36%) were called active. Not shown: some 18% with an inconclusive outcome. No stated cut-off is given here; in the data, active means normalized growth mostly below about 0.91 (no sharp cut-off); inconclusive means no clear call, values can overlap the other calls; inactive means mostly above about 0.92. This is one part of the list.

Test: chemical genetic growth profiling, strain panel (AID 1159580);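 further: tested at 20 µM; growth read once vehicle control cultures reached saturation at 30 °C; 1 = growth at the plate median or of vehicle wells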
Conditions: S. cerevisiae deletion strains, growth OD

Measured: normalized growth

CCC(CCC(C)C1CCC2C3CC=C4C[C@@H](OC(C)=O)CC[C@]4(C)C3CC[C@]12C)C(C)C (stereo partly drawn)
inactive: locus YBR021W, strain FUR4, stronger effect = lower value 0.996 | locus YBR229C, strain ROT2, stronger effect = lower value 0.99 | locus YCL029C, strain bik1, stronger effect = lower value 0.996 | locus YDL035C, strain GPR1, stronger effect = lower value 1.04 | locus YDL074C, strain BRE1, stronger effect = lower value 1.07 | locus YDL101C, strain DUN1, stronger effect = lower value 0.979 | locus YDL134C, strain PPH21, stronger effect = lower value 1.01 | locus YDL185W, strain tfp1, stronger effect = lower value 0.974 | locus YDL192W, strain arf1, stronger effect = lower value 1 | locus YDR101C, strain arx1, stronger effect = lower value 1.02 | locus YDR162C, strain NBP2, stronger effect = lower value 1 | locus YDR318W, strain mcm21, stronger effect = lower value 0.976 | locus YDR388W, stronger effect = lower value 0.963 | locus YDR502C, strain sam2, stronger effect = lower value 0.968 | locus YEL061C, strain CIN8, stronger effect = lower value 1 | locus YER110C, stronger effect = lower value 0.968 | locus YER155C, strain BEM2, stronger effect = lower value 0.981 | locus YER167W, strain BCK2, stronger effect = lower value 1.01 | locus YGL078C, strain dbp3, stronger effect = lower value 0.964 | locus YGL086W, strain mad1, stronger effect = lower value 0.992 | locus YGL248W, strain PDE1, stronger effect = lower value 0.982 | locus YGR078C, strain PAC10, stronger effect = lower value 0.989 | locus YGR135W, strain pre9, stronger effect = lower value 0.945 | locus YGR252W, strain gcn5, stronger effect = lower value 0.941 | locus YHR030C, strain SLT2, stronger effect = lower value 0.991 | locus YHR079C, strain IRE1 (second series), stronger effect = lower value 0.977 | locus YHR094C, strain hxt1, stronger effect = lower value 0.976 | locus YHR129C, strain ARP1, stronger effect = lower value 0.998 | locus YHR200W, strain rpn10, stronger effect = lower value 0.975 | locus YIL066C, strain RNR3, stronger effect = lower value 1.02 | locus YIL073C, strain SPO22, stronger effect = lower value 1.01 | locus YIL125W, strain kgd1, stronger effect = lower value 0.987 | locus YIR030C, strain dcg1, stronger effect = lower value 0.968 | locus YJL095W, strain BCK1, stronger effect = lower value 0.991 | locus YJL134W, strain LCB3, stronger effect = lower value 0.991 | locus YJL168C, strain set2, stronger effect = lower value 0.96 | locus YJL187C, strain SWE1 (second series), stronger effect = lower value 0.979 | locus YJR043C, strain POL32, stronger effect = lower value 1.05 | locus YKL009W, strain mrt4, stronger effect = lower value 1.03 | locus YKL068W, stronger effect = lower value 0.987 | locus YKL085W, strain MDH1 (second series), stronger effect = lower value 0.989 | locus YKL085W, strain MDH1, stronger effect = lower value 0.989 | locus YKL190W, strain CNB1, stronger effect = lower value 1 | locus YKR001C, strain vps1, stronger effect = lower value 0.995 | locus YLR039C, strain RIC1, stronger effect = lower value 1.07 | locus YLR058C, strain SHM2, stronger effect = lower value 1 | locus YLR102C, strain apc9, stronger effect = lower value 0.978 | locus YLR262C, strain YPT6, stronger effect = lower value 1.08 | locus YLR268W, strain sec22, stronger effect = lower value 1.02 | locus YLR330W, strain CHS5, stronger effect = lower value 0.993 | locus YLR342W, strain FKS1 (second series), stronger effect = lower value 1.09 | locus YLR371W, strain rom2, stronger effect = lower value 0.993 | locus YLR418C, strain cdc73, stronger effect = lower value 0.959 | locus YML016C, strain PPZ1, stronger effect = lower value 1.01 | locus YML032C, strain rad52, stronger effect = lower value 1.01 | locus YML124C, strain tub3, stronger effect = lower value 0.98 | locus YMR078C, strain ctf18, stronger effect = lower value 0.962 | locus YMR223W, strain ubp8, stronger effect = lower value 0.992 | locus YMR307W, strain GAS1, stronger effect = lower value 1.06 | locus YNL067W, strain RPL9B, stronger effect = lower value 0.974 | locus YNL128W, strain TEP1, stronger effect = lower value 1.01 | locus YNL233W, strain BNI4, stronger effect = lower value 0.98 | locus YNL250W, strain rad50, stronger effect = lower value 0.947 | locus YNL271C, strain bni1, stronger effect = lower value 0.957 | locus YNL298W, strain CLA4, stronger effect = lower value 0.997 | locus YNL307C, strain MCK1, stronger effect = lower value 0.975 | locus YNR052C, strain pop2, stronger effect = lower value 0.961 | locus YOL006C, strain TOP1, stronger effect = lower value 1.2 | locus YOL012C, strain htz1 1.41 | locus YOL147C, strain pex11, stronger effect = lower value 0.989 | locus YOR061W, strain CKA2, stronger effect = lower value 1.01 | locus YOR069W, strain VPS5, stronger effect = lower value 0.99 | locus YOR136W, strain idh2, stronger effect = lower value 0.975 | locus YOR144C, strain elg1, stronger effect = lower value 0.97 | locus YOR184W, strain ser1, stronger effect = lower value 1.04 | locus YOR316C, strain cot1, stronger effect = lower value 0.978 | locus YPL055C, strain LGE1, stronger effect = lower value 1.03 | locus YPL241C, strain CIN2, stronger effect = lower value 0.984 | locus YPR119W, strain clb2, stronger effect = lower value 0.971 | locus YPR141C, strain kar3, stronger effect = lower value 0.975 | locus YPR163C, strain tif3, stronger effect = lower value 0.982 | locus YPR167C, strain met16, stronger effect = lower value 0.967 | strain wtn01, stronger effect = lower value 1.01
